DPM-DC inhibit: S. pneumoniae DPM-DC inhibitors, primary screen, biochemical, PK/LDH-coupled NADH fluorescence; purified DPM-DC; calls only at 10 µM; hit rate 0.49% among 65,000; AID 556, 2006;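 active = the 320 compounds with the highest percent inhibition in the single-dose primary screen, excluding strongly autofluorescent ones, cut at about 32% in these data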;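 note: kinetic rate of NADH fluorescence loss reporting ADP formed by the decarboxylase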
Spn MK inh: S. pneumoniae MK inhibitors, primary screen, biochemical, PK/LDH-coupled NADH absorbance; inhibition, % at 10 µM; purified MK, PK/LDH-coupled NADH absorbance 340 nm; mevalonate kinase [Streptococcus pneumoniae D39]; hit rate 0.48% among 65,000;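 active = ranked among the strongest by inhibition in the single 10 µM screen, a fixed top-ranked set picked for dose follow-up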
Spn PMK inh: S. pneumoniae PMK inhibitors, primary screen, biochemical, mevalonate pathway, pilot trial included. purified PMK, PK/LDH-coupled NADH absorbance 340 nm. inhibition, % at 10 µM. hit rate 0.49% among 65,000;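 active = top-ranked compounds by inhibition in the single 10 µM screen, taking a fixed number of the strongest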
NADH coupling: inhibitors of PK/LDH coupling enzymes, profiling panel, artefact control, biochemical, MLSMR library; coupled PK/LDH NADH assays, four targets; IC50, µM (top dose mostly 10 µM); hit rate 0.02% among 65,000;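 active = single-dose screening hits from any of four coupled enzyme assays that gave an IC50 when retested across doses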;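 note: the DPM-DC format reads NADH fluorescence rather than 340 nm absorbance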
Abs 340nm: compound light absorbance at 340 nm, profiling panel, artefact control, biochemical, MLSMR library, data from PS, PMK, MK assays; compound absorbance at 340 nm, fold over control; fold change at 10 µM; AID 708, 2007; 65,000 tested, under 10 active;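 active = at 10 µM dose, initial 340 nm absorbance at least 2 fold that of control wells; inactive = change under 2 fold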;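 note: initial absorbance extrapolated from kinetic A340 decline of NADH oxidation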
Autofluor 339: intrinsic fluorescence of library compounds, ex339/em460 – biochemical, MLSMR library, data from DPM-DC assay, artefact control, profiling panel. compound autofluorescence, ex339/em460 nm, NADH buffer; stronger effect = higher value; 1 = no-compound wells, NADH background. hit rate 5.5% among 65,000. fluorescence fold increase at 10 µM;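 active = at 10 µM, mean starting fluorescence two-fold or more over control wells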;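 note: signal is the first read of a kinetic run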
A number is an active result; . = inactive; / = no result given; + = active, no number. A selection: hits, their analogues and other compounds. The true share with any hit is near 6.3%.

SMILES	DPM-DC inhibit	Spn MK inh	Spn PMK inh	NADH coupling	Abs 340nm	Autofluor 339
O=C(CN1CCCC1)N1CCCc2c1c(=O)oc1ccc(OCc3ccccc3)cc21	+	.	.	.	.	3
Cc1cc(=O)oc2cc(OC(C)C)ccc12	/	.	.	.	.	2.13
c1ccc2c(-c3nc4ncccc4o3)cccc2c1	/	.	.	.	.	3.77
O=[n+]1c2c(n([O-])c3c1CCCC3)CCCCC2	.	.	.	.	.	.
Cn1ncc2c1ncn1c(-c3ccccc3Cl)nnc21	.	.	.	.	.	.
CCCn1c(C)nc2c(c1=O)c1nc3ccccc3nc1n2-c1ccc2c(c1)OCCO2	+	.	.	.	.	2.6
CC(=O)C(C)Oc1ccc2c3c(c(=O)oc2c1)CCCCC3 (stereo not given)	/	.	.	.	.	3.69
O=c1c2c3nc4ccccc4nc3n(CC3CCCO3)c2ncn1CCc1ccccc1 (stereo not given)	/	.	.	.	.	2.9
CCCCn1cnc2c(c1=O)c1nc3ccccc3nc1n2Cc1ccc2c(c1)OCO2	/	.	.	.	.	2.27
CC(C)(C)n1ncc2c(=O)n(CC(=O)N3CCN(c4ccccc4)CC3)cnc21	.	.	.	.	.	.
O=C(CCSc1ccc(Cl)cc1)N1CCN(c2ncccn2)CC1	.	.	.	.	.	.
COC(=O)c1cc2c(s1)-c1ccccc1OC2	/	.	.	.	.	2.1
O=c1[nH]cnc2nc(-c3ccccc3)c(-c3ccccc3)nc12	/	.	.	.	.	5.1
CCC(=O)Nc1c(C#N)c2nc3ccccc3nc2n1-c1ccccc1C	/	.	.	.	.	3.1
CCN(CC)C(=O)c1cc(-c2ccccc2OC)on1	.	.	.	.	.	.
C=CCn1c(COc2ccc(CC)cc2)nnc1SC/C(O)=C(\C#N)c1nc2ccccc2[nH]1	.	.	.	.	.	.
CN1CCc2cc3c(c4c2C1CC41CCC(=NO)CC1)OCO3 (stereo not given)	.	.	.	.	.	.
COc1ccccc1-c1nc(C(N)=O)c2[nH]c(=O)n(-c3cccc(C)c3)c2n1	+	.	.	.	.	3.9
O=C1c2ccccc2C(=O)N1CCc1nc2ccccc2c(=O)n1CCCn1ccnc1	.	.	.	.	.	.
COc1ccc2c(c1)-c1ccccc1S(=O)(=O)N2C(C)=O	+	.	.	.	.	3.6
O=C1CC(C(=O)Nc2ccccc2C(=O)O)C(c2ccccc2)O1 (stereo not given)	.	.	.	.	.	.
O=C(CN1C(=O)c2ccccc2C1=O)OCN1C(=O)c2ccccc2C1=O	.	.	.	.	.	.
CCN(CC)CCCNC(=O)c1cc(-c2ccc(Cl)c(Cl)c2)on1	.	.	.	.	.	.
COc1ccc2c(c1)c1c(n2C(C)=O)C(OC(C)=O)=NCC1	/	.	.	.	.	2.3
CCOc1ccc2[nH]c(=O)c(CN(Cc3cccs3)Cc3nnnn3C(C)(C)CC)cc2c1	.	.	.	.	.	2.6
SMILES	DPM-DC inhibit	Spn MK inh	Spn PMK inh	NADH coupling	Abs 340nm	Autofluor 339
CCOC(=O)c1sc2nc(C)cc(C)c2c1N	/	.	.	.	.	2.4
COCCCNC(=O)CSC1=Nc2ccccc2C2=NC(CC(=O)NCc3ccccc3)C(=O)N12 (stereo not given)	.	.	.	.	.	3.44
C#CCOc1ccc2c(C)cc(=O)oc2c1	/	.	.	.	.	3.89
C=CCn1cnc2c(c1=O)c1nc3ccccc3nc1n2/N=C/c1ccccn1	.	.	.	.	.	2.5
CCC(=O)Nc1c(C(=O)Nc2cccc(OC)c2)oc2ccccc12	.	.	.	.	.	.
O=C(COc1ccccc1)Nc1ccc(Cl)c(-c2nc3ncccc3o2)c1	.	.	.	.	.	.
CCOc1cc2[nH]c(=O)n(CC3CCC(C(=O)NC4CCCCC4)CC3)c(=O)c2cc1OCC (stereo not given)	.	.	.	.	.	.
COc1ccc(OC)c(NC(=O)CC(NCCC2=CCCCC2)C(=O)O)c1 (stereo not given)	.	.	.	.	.	.
COc1ccccc1N1CCN(c2nc(N)c(C#N)c(CC#N)c2C#N)CC1	.	.	.	.	.	.
OCCNc1ncnc2c1c(-c1ccccc1)c(-c1ccccc1)n2Cc1ccco1	+	.	.	.	.	.
O=C(Nc1ccn(-c2ccccc2)n1)c1ccc(S(=O)(=O)N2CCCCCC2)cc1	.	.	.	.	.	.
Cc1nonc1NC(=O)CSc1ccc(-c2ccccc2)nn1	.	.	27.0	.	.	.
CCOC(=O)N1CCN(c2c(-c3ccc(C)cc3)c(=O)c2=O)CC1	.	.	.	.	.	.
Cc1ccc(-n2c(O)c(/C=N/n3cnnc3)c3ccccc3c2=O)cc1	/	.	.	.	.	2.2
CC(C)CNC(=O)CN(C1CCCCC1)S(=O)(=O)c1ccccc1	.	.	.	.	.	.
CCOc1cc2[nH]c(=O)n(CC3CCC(C(=O)NC(C)CC)CC3)c(=O)c2cc1OCC (stereo not given)	.	.	.	.	.	2.7
COc1cc(OC)cc(-n2nc(C(=O)NCCCN3CCOCC3)c3ccccc3c2=O)c1	.	.	.	.	.	.
c1ccc(-c2cc3c(-n4cccc4)ncnc3o2)cc1	.	.	.	.	.	3.2
COc1cccc(CNc2nc3nc(C)cc(C)n3n2)c1	.	.	.	.	.	2.6
COc1ccc2c(c1)CCc1c(C(=O)Nc3cc(C)n(Cc4ccc(Cl)cc4)n3)noc1-2	.	.	.	.	.	3.7
Cc1ccc2nc(SCC(=O)N3CCCC3)[nH]c2c1	.	.	.	.	.	.
Cc1cccn2c(=O)c3cc(C#N)c(=N)n(CCN4CCOCC4)c3nc12	/	.	.	.	.	.
Cc1[nH]c2ccc3c(ncn3CCC#N)c2c1C	.	.	.	.	.	.
C=CCn1cnc2c(c1=O)c1nc3ccccc3nc1n2Cc1ccccc1	.	.	.	.	.	2.98
CCOC(=O)Cc1c(C)nc2cc(-c3ccc(Cl)cc3)[nH]n2c1=O	.	.	.	.	.	.
Cc1cccc(S(=O)(=O)c2c(N)n(/N=C/c3cccnc3)c3nc4ccccc4nc23)c1	/	.	.	.	.	3.7
O=C(C1CCN(S(=O)(=O)c2cccc3cccnc23)CC1)N1CCN(C2CCCC2)CC1	.	.	.	.	.	.
Cc1cccc(OCc2nnc(SCc3cc(=O)n4cc(Br)ccc4n3)o2)c1	.	.	.	.	.	.
C=CCn1cc(C(=O)NCCCOCC)c(=O)c2cc(S(=O)(=O)N(CC)CC)ccc21	.	.	.	.	.	.
COc1cc(S(=O)(=O)N2CCN(C)CC2)ccc1Cl	.	.	.	.	.	.
